# According to PMC7862700, “An all-to-all approach to the identification of sequence-specific readers for epigenetic DNA modifications on cytosine”:
# Columns and labels:
# Experiment in all cases: DAPPL (digital affinity profiling via proximity ligation, sequencing); 10 mM Tris-HCl pH 7.5, 50 mM NaCl, 1 mM DTT, 4% glycerol, room temperature, 30 min; GST-TFs on glutathione beads, 16-mer random dsDNA library, 0.1% formaldehyde crosslink after washing; high values mean tight binding
# [1] = biological target: T1, FEV (Homo sapiens, UniProt Q99581 1-238); conditions: protein: recombinant; tags: N-terminal GST; dsDNA, one strand shown
# T1 sequence: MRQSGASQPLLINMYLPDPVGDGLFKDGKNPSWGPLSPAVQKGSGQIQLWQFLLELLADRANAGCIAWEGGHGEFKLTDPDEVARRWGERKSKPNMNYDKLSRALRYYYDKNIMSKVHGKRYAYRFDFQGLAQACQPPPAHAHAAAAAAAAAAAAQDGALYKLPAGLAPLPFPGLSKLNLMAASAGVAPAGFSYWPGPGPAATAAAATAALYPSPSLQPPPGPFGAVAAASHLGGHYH
# In short: (§1)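 Binding signal is each hexamer's read frequency for a factor divided by its frequency in the tag-only sample. The factors were GST-fused human transcription factors from yeast, captured on glutathione beads, DNA-barcoded and pooled with that sample. Pools were incubated with 200 nmole of a random double-stranded 16-mer DNA library in Tris/NaCl/DTT/glycerol buffer at room temperature for 30 min, then washed, crosslinked with 0.1% formaldehyde, proximity-ligated with BsaI/T4 ligase (1 h, 37 °C), PCR-amplified and sequenced on an Illumina NextSeq500.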
# [2] = biological target: ETV5 (Homo sapiens, UniProt P41161 1-510); conditions: protein: recombinant; tags: N-terminal GST; dsDNA, one strand shown
# In short: as §1
# [3] = biological target: HSF1 (Homo sapiens, UniProt Q00613 1-529); conditions: protein: recombinant; tags: N-terminal GST; chain copies: 3; dsDNA, one strand shown
# In short: as §1
# [4] = biological target: T2, SPIC (Homo sapiens, UniProt Q8N5J4 1-248); conditions: protein: recombinant; tags: N-terminal GST; dsDNA, one strand shown
# T2 sequence: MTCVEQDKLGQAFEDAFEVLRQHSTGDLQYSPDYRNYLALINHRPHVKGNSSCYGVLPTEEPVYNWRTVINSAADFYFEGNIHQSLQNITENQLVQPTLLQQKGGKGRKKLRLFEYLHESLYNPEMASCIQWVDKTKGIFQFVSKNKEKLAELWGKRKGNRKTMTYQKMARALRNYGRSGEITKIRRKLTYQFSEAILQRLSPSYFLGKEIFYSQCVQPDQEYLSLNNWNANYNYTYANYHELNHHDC
# In short: as §1
# [5] = biological target: ELF4 (Homo sapiens, UniProt Q99607 1-663); conditions: protein: recombinant; tags: N-terminal GST; dsDNA, one strand shown
# In short: as §1
# [6] = biological target: T3, ELK4 (Homo sapiens, UniProt P28324-2 1-405); conditions: protein: recombinant; tags: N-terminal GST; dsDNA, one strand shown
# T3 sequence: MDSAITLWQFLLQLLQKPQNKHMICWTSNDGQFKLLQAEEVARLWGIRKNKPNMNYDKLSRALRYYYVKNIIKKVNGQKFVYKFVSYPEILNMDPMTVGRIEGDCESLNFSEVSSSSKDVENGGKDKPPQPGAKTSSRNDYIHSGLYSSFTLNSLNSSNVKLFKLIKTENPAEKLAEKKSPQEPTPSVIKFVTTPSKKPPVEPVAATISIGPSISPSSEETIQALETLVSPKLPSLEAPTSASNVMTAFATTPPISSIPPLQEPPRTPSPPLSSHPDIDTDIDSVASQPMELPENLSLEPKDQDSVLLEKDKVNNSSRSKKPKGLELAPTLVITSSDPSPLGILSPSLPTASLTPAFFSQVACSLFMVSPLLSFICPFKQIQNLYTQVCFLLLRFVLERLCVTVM
# In short: as §1
# [7] = biological target: T4, ETV2 (Homo sapiens, UniProt O00321 1-342); conditions: protein: recombinant; tags: N-terminal GST; dsDNA, one strand shown
# T4 sequence: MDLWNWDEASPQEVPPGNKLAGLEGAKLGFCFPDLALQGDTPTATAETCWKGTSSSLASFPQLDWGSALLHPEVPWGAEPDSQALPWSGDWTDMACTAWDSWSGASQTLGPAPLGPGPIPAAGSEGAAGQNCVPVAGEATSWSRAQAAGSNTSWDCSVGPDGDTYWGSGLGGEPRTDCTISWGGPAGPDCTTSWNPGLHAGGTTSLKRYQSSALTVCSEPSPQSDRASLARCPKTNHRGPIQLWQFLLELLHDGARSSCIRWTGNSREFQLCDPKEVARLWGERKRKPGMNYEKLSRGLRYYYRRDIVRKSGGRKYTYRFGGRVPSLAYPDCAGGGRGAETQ
# In short: as §1
# [8] = biological target: T5, ELF3 (Homo sapiens, UniProt P78545 1-371); conditions: protein: recombinant; tags: N-terminal GST; dsDNA, one strand shown
# T5 sequence: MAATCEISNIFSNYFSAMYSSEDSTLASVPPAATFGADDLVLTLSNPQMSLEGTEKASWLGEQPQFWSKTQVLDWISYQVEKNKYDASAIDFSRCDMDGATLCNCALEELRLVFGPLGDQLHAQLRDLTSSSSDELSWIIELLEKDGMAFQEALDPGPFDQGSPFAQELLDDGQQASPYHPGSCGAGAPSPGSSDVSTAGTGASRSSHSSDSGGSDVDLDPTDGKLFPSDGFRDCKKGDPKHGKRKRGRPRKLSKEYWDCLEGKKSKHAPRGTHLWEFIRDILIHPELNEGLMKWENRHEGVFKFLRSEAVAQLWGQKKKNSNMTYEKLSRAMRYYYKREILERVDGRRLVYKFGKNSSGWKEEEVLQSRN
# In short: as §1
# [9] = biological target: CRX (Homo sapiens, UniProt O43186 1-299); conditions: protein: recombinant; tags: N-terminal GST; dsDNA, one strand shown
# In short: as §1
# [10] = biological target: ETV1 (Homo sapiens, UniProt P50549 1-477); conditions: protein: recombinant; tags: N-terminal GST; dsDNA, one strand shown
# In short: as §1
# [11] = biological target: T6, ERF (Homo sapiens, UniProt P50548 1-548); conditions: protein: recombinant; tags: N-terminal GST; dsDNA, one strand shown
# T6 sequence: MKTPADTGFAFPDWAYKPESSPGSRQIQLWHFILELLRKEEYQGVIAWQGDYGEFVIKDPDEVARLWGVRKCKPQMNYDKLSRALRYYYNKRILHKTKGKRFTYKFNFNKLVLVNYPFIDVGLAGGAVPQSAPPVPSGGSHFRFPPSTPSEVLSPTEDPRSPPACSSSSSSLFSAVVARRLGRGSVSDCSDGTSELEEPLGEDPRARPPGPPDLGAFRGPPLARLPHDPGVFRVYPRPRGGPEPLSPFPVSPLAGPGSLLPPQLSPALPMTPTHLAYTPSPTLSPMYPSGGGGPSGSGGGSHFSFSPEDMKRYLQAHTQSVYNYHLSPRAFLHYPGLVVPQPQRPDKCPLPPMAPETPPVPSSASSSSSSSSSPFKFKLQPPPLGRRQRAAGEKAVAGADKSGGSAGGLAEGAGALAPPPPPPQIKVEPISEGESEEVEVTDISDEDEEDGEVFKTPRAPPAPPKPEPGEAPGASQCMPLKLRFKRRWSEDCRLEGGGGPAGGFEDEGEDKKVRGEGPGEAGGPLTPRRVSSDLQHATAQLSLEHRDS
# In short: as §1
# [12] = biological target: T7, ETV3L (Homo sapiens, UniProt Q6ZN32 1-361); conditions: protein: recombinant; tags: N-terminal GST; dsDNA, one strand shown
# T7 sequence: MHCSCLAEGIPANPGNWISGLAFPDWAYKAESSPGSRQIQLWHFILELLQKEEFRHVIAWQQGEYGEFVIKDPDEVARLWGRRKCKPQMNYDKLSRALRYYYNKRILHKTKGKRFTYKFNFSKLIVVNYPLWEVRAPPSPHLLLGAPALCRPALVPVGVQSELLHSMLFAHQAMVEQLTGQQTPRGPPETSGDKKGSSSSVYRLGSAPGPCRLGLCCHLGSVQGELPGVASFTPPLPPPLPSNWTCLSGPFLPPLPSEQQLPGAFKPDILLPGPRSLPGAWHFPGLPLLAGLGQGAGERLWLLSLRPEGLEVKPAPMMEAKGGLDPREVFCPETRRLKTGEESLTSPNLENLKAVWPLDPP
# In short: as §1
# [13] = biological target: T8, ETS2 (Homo sapiens, UniProt P15036 1-469); conditions: protein: recombinant; tags: N-terminal GST; dsDNA, one strand shown
# T8 sequence: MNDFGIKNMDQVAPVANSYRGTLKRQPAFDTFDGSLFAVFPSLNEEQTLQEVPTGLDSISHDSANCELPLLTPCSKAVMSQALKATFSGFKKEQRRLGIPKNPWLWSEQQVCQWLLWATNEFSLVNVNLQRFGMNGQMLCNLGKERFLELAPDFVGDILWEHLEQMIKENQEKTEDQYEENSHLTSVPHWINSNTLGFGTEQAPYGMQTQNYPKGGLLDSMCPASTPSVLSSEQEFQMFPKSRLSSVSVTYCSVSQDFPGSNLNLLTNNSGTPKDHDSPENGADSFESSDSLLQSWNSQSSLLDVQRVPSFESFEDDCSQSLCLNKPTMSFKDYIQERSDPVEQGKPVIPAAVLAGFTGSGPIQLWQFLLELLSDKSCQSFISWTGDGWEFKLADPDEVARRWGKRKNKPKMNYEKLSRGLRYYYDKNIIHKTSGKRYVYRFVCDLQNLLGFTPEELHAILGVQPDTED
# In short: as §1
# [14] = biological target: T9, SPDEF (Homo sapiens, UniProt O95238 1-335); conditions: protein: recombinant; tags: N-terminal GST; dsDNA, one strand shown
# T9 sequence: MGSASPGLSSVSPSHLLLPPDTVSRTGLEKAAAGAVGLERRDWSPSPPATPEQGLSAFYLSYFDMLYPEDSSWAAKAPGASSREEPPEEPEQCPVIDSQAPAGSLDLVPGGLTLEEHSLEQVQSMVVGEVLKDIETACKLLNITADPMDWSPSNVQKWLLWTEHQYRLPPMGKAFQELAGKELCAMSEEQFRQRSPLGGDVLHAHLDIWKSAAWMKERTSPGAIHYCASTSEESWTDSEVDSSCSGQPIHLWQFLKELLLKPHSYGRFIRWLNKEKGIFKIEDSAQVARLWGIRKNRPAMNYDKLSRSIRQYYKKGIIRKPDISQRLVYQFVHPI
# In short: as §1
# [15] = biological target: T10, ETV7 (Homo sapiens, UniProt Q9Y603 1-341); conditions: protein: recombinant; tags: N-terminal GST; dsDNA, one strand shown
# T10 sequence: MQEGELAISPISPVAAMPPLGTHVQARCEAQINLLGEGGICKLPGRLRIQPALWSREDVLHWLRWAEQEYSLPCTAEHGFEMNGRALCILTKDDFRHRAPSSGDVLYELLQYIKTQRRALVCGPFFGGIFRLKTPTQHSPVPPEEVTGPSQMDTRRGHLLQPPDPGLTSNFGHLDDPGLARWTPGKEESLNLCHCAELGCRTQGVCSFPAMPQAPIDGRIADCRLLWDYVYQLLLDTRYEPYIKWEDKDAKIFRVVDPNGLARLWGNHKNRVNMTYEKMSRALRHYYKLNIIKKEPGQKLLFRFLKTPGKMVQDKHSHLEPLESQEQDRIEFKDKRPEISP
# In short: as §1
# [16] = biological target: T11, ELF5 (Homo sapiens, UniProt Q9UKW6-2 1-255); conditions: protein: recombinant; tags: N-terminal GST; dsDNA, one strand shown
# T11 sequence: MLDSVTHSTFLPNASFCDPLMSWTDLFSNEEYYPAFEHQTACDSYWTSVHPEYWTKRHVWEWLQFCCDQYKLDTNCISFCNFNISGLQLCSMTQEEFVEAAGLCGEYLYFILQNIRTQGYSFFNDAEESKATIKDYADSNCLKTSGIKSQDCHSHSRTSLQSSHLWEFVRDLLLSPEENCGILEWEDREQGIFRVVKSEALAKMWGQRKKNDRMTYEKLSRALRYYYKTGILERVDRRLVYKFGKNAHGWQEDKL
# In short: as §1
# [17] = biological target: T12, ETV3 (Homo sapiens, UniProt P41162-2 1-143); conditions: protein: recombinant; tags: N-terminal GST; dsDNA, one strand shown
# T12 sequence: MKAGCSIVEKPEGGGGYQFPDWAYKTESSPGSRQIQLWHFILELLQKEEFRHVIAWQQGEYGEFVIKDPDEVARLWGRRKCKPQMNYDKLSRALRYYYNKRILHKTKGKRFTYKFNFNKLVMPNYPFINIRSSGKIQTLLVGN
# In short: as §1
# [18] = biological target: ETV6 (Homo sapiens, UniProt P41212 1-452); conditions: protein: recombinant; tags: N-terminal GST; dsDNA, one strand shown
# In short: as §1
# Sequence of CRX (O43186 whole entry): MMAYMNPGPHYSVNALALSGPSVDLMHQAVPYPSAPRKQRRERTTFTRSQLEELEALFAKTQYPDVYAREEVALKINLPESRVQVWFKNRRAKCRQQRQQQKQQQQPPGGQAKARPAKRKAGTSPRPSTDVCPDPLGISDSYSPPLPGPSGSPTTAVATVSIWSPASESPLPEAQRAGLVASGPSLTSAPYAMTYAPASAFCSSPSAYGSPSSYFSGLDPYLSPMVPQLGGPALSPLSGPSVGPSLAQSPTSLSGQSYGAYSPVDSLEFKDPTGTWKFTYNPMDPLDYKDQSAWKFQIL
# Sequence of ETV6 (P41212 whole entry): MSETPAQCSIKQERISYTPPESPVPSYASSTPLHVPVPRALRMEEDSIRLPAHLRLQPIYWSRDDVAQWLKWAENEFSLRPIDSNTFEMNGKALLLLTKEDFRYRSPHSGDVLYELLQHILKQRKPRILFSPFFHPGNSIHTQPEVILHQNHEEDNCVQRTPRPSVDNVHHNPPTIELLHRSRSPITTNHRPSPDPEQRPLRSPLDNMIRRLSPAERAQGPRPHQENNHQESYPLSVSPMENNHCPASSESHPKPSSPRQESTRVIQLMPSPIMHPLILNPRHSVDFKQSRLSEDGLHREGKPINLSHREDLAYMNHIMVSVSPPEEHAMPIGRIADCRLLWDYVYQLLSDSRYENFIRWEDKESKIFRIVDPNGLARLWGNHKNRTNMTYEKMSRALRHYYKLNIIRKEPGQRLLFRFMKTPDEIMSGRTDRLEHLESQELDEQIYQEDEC
# Sequence of ETV5 (P41161 whole entry): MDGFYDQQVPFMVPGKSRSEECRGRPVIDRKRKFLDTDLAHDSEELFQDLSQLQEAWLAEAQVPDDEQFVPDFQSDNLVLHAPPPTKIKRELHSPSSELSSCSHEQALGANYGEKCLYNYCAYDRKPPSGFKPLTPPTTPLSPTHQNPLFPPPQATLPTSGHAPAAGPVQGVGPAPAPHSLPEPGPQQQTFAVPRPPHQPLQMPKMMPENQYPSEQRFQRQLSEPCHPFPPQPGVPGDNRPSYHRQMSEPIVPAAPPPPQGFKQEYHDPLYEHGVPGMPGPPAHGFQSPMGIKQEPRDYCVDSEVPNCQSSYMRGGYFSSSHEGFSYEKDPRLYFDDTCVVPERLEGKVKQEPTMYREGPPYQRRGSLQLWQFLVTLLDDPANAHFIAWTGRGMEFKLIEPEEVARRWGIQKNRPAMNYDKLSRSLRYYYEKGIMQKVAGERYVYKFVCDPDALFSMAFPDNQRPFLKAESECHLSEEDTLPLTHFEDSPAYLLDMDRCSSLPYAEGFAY
# Sequence of ETV1 (P50549 whole entry): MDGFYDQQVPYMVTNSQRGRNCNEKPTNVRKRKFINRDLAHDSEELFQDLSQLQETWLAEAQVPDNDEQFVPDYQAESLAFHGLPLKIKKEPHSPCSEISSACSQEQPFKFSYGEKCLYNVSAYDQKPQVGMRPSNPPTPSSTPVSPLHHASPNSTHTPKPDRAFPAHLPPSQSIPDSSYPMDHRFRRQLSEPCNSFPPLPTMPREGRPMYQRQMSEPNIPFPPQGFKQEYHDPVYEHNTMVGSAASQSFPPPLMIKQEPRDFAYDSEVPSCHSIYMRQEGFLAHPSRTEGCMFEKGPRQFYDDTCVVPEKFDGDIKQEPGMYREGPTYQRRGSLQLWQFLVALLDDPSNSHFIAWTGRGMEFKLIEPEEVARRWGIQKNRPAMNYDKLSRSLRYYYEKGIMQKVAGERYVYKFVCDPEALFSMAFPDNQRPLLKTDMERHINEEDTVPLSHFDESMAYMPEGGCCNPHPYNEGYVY
# Sequence of ELF4 (Q99607 whole entry): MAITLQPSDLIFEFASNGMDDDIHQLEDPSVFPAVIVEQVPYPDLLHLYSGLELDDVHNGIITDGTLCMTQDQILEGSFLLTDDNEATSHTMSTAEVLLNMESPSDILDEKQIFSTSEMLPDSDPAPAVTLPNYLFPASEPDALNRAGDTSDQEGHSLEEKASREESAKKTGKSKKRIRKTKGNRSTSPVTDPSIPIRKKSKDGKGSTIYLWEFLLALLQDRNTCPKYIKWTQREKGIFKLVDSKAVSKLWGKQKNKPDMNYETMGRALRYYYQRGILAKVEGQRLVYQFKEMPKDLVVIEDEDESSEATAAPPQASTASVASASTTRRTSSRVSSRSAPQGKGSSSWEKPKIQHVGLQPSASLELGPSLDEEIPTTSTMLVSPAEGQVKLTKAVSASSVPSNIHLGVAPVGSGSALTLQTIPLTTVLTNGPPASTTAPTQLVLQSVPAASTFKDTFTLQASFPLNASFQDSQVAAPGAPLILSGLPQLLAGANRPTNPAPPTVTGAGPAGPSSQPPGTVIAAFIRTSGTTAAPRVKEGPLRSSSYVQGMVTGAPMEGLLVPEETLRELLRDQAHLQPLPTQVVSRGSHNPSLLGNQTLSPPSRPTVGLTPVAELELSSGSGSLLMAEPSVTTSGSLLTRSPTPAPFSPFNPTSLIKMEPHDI
# Sequence of HSF1 (Q00613 whole entry): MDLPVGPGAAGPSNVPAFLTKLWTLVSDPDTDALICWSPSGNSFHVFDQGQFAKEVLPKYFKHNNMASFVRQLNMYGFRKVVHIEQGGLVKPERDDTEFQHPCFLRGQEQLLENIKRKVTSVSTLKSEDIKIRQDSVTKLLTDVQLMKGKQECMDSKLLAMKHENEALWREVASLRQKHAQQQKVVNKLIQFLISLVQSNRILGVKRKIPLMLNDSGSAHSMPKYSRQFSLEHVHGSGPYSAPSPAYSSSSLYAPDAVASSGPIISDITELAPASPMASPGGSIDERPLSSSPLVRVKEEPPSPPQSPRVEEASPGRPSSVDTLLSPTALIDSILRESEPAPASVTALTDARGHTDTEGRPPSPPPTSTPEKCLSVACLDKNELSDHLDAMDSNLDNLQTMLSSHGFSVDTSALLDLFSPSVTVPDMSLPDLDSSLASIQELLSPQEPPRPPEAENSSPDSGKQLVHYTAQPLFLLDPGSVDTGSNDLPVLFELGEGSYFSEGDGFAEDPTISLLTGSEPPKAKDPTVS
sequence,measurement,setting,value
AAAAGG,binding signal,[1],"1.06 fold enrichment (6-mer frequency, TF over GST control)"
same,binding signal,[2],"1.17 fold enrichment (6-mer frequency, TF over GST control)"
same,binding signal,[3],"1.05 fold enrichment (6-mer frequency, TF over GST control)"
same,binding signal,[4],"1.18 fold enrichment (6-mer frequency, TF over GST control)"
same,binding signal,[5],"1.1 fold enrichment (6-mer frequency, TF over GST control)"
same,binding signal,[6],"1 fold enrichment (6-mer frequency, TF over GST control)"
same,binding signal,[7],"1.12 fold enrichment (6-mer frequency, TF over GST control)"
same,binding signal,[8],"1.2 fold enrichment (6-mer frequency, TF over GST control)"
same,binding signal,[9],"1.04 fold enrichment (6-mer frequency, TF over GST control)"
same,binding signal,[10],"1.19 fold enrichment (6-mer frequency, TF over GST control)"
same,binding signal,[11],"1.08 fold enrichment (6-mer frequency, TF over GST control)"
same,binding signal,[12],"1.1 fold enrichment (6-mer frequency, TF over GST control)"
same,binding signal,[13],"1.11 fold enrichment (6-mer frequency, TF over GST control)"
same,binding signal,[14],"1.07 fold enrichment (6-mer frequency, TF over GST control)"
same,binding signal,[15],"1.16 fold enrichment (6-mer frequency, TF over GST control)"
same,binding signal,[16],"1.21 fold enrichment (6-mer frequency, TF over GST control)"
same,binding signal,[17],"1.13 fold enrichment (6-mer frequency, TF over GST control)"
same,binding signal,[18],"1.19 fold enrichment (6-mer frequency, TF over GST control)"
